The results in this text go back to PubChem BioAssay (NCI).

Each structure is given as a SMILES string. This is part of a sample that, as a whole, favours compounds with a hit. Of some 83,000 tested, about 20% had one in any assay.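 Percent growth is the endpoint: 0 to 100 indicates growth inhibition (40 means 60% inhibition), 0 means no net growth, and negative values indicate cell death.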 A number with no mark means an inactive call. Activity calls are given as the source filed them. How the source made its calls: active means growth percent below 10; inactive means the rest.

Holding throughout (assay): NCI-60 one-dose screen, 48 h (100 = growth as untreated, 0 = no growth, -100 = all killed)
The subject of assay [1] is 786-0 renal. Particulars: 10 µM unless noted.
The test system of assay [2] is DU-145 prostate. Particulars: 10 µM unless noted.
Assay [3] deals with MDA-MB-231 breast. Particulars: 10 µM unless noted.
The test system of assay [4] is SF-268 CNS. To be noted: 10 µM unless noted.
The test system of assay [5] is SF-539 CNS. To be noted: 10 µM unless noted.
The subject of assay [6] is M14 melanoma. To be noted: 10 µM unless noted.
Assay [7] relates to HCT-15 colon. To be noted: 10 µM.
The test system of assay [8] is SNB-19 CNS. To be noted: 10 µM unless noted.
Assay [9] deals with UACC-62 melanoma. To be noted: 10 µM unless noted.
Assay [10] deals with SN12C renal. Particulars: 10 µM unless noted.
In assay [11] the test system is ACHN renal. Particulars: 10 µM unless noted.
The test system of assay [12] is MOLT-4 leukemia. To be noted: 10 µM.
Assay [13] has as its system OVCAR-8 ovarian. Particulars: 10 µM unless noted.
The subject of assay [14] is SK-OV-3 ovarian. To be noted: 10 µM unless noted.
Assay [15] concerns NCI/ADR-RES ovarian. To be noted: 10 µM unless noted.
Assay [16] deals with T-47D breast. Particulars: 10 µM unless noted.
Assay [17] has as its system MDA-MB-435 melanoma. To be noted: 10 µM unless noted.
Assay [18] deals with SW-620 colon. To be noted: 10 µM unless noted.
In assay [19] the test system is HCT-116 colon. To be noted: 10 µM unless noted.
For assay [20], the system named is KM12 colon. To be noted: 10 µM unless noted.

Turning to `c1ccc([As]=[As]c2ccccc2)cc1` (stereo not drawn), the growth in assay [1] was -90.4% (active); in assay [2], -6.06% (active); in assay [3] it was -60.9% (active); in assay [4] it was -39.8% (active); in assay [5] it was -66.8% (active); in assay [6], -30.2% (active). For the same compound, the growth is -86.2% (active) in assay [7]; 20.5% in [8]; -76.4% (active) in assay [9]; -20.9% (active) in assay [10]; -99.1% (active) in [11]; -49.1% (active) in [12]. Further, the growth is -22.4% (active) in [13]; 27.5% in assay [14]; 9.34% (active) in assay [15]; -73.1% (active) in assay [16]; -37.6% (active) in [17]; -68.1% (active) in [18]. The growth in assay [19] is -99.4% (active); in [20], 9.67% (active).

`CN(Cc1cccnc1)N=O`: the growth in assay [1] is 107%; in [2] it was 108%; in [3], 103%; in [4] it was 95.5%; in assay [5], 96.8%; in assay [6], 97.4%. The growth is 100% in assay [7]; 99.9% in assay [8]; 98.3% in assay [9]; 102% in assay [10]; 103% in [11]; 102% in assay [12]. Moreover, the growth in assay [13] was 98.6%; in assay [14], 99.4%; in assay [15], 100%; in assay [16], 90.7%; in assay [17] it was 103%; in assay [18], 98.2%. Besides, the growth in [19] is 93.1%; in assay [20], 102%.

In the case of `NCCc1cc(O)c(O)cc1O`, the growth is 99.9% in [1]; 112% in [2]; 94.4% in assay [3]; 104% in assay [4]; 99.6% in assay [6]; 97.6% in assay [7]. The growth is 100% in assay [8]; 89.1% in assay [10]; 87.4% in [11]; 86.5% in assay [12]; 97.8% in assay [13]; 99% in [14]. In addition, the growth in [15] was 101%; in [16], 100%; in assay [17], 108%; in assay [18], 109%; in assay [19] it was 95.3%; in assay [20] it was 96.8%.

Turning to `CC(=O)O[C@H]1CCC2C3CCC4=C/C(=N/O)CCC4(C)C3CCC21C` (stereo partly drawn), the growth in [1] is 76.9%; in assay [2], 93.1%; in assay [3], 110%; in [4], 75.9%; in assay [5] it was 87.6%; in [6], 79.9%. Besides, the growth was 72.3% in assay [7]; 90.7% in [8]; 91.4% in assay [9]; 103% in [10]; 108% in [11]; 72.6% in [12]. In addition, the growth in assay [13] is 99.3%; in [14], 104%; in assay [15], 70.8%; in assay [16], 95.6%; in [17], 20.3%; in [18], 74.4%. Further, the growth in assay [19] was 75.3%; in assay [20] it was 78%.

As for `Oc1ccc2c3c1O[C@H]1c4[nH]c5ccccc5c4C[C@@]4(O)C(C2)N(CC2CC2)CC[C@]314`, the growth in [1] was 95.2%; in assay [2], 96.6%; in assay [3] it was 101%; in [4] it was 93.2%; in assay [5], 103%; in [6] it was 98.6%. The growth in assay [7] is 99.7%; in assay [8], 106%; in assay [9] it was 102%; in assay [10], 103%; in assay [11] it was 89.7%; in assay [12] it was 74.4%. The growth in assay [13] was 93.2%; in assay [14] it was 103%; in [15] it was 92.1%; in assay [16], 84.8%; in assay [17], 100%; in assay [18], 99.9%. The growth is 89.8% in assay [19] and 90.7% in [20].

As for `CCCCCCCCCCCCOc1ccc(C(=O)Oc2ccc(CSP3(=O)OCC4OC(n5cnc6c(N)ncnc65)C(F)C4OP(=O)(O)OCC4OC(n5ccc(=O)[nH]c5=O)C(F)C4O3)cc2)cc1` (stereo not drawn), the growth is 89.1% in assay [1]; 103% in [2]; 108% in assay [3]; 107% in [4]; 24% in [5]; 86.2% in [6]. Besides, the growth in [7] is 101%; in [8] it was 101%; in assay [9], 118%; in [10] it was 109%; in assay [12], 68.3%; in assay [13], 109%. The growth in [14] is 110%; in [15], 102%; in assay [16], 88.5%; in assay [17] it was 106%; in [18], 118%; in assay [19], 83.2%. Besides, the growth in [20] is 106%.

`CC1(CF)NC(=O)NC1=O` (stereo not drawn): the growth was 97.6% in assay [1]; 116% in assay [2]; 99.1% in assay [3]; 104% in assay [4]; 104% in assay [6]; 105% in assay [7]. Further, the growth in assay [8] was 97.9%; in [9], 96.8%; in [10] it was 94.3%; in [12] it was 98.4%; in [13], 102%; in assay [14], 109%. Besides, the growth was 107% in assay [15]; 107% in assay [17]; 106% in assay [18]; 103% in assay [19]; 106% in [20].

As for `c1ccc2nc(OCCN3CC3)ccc2c1`, the growth in assay [1] was 84.2%; in [2], 98.6%; in assay [3], 75%; in assay [4], 96.6%; in [5] it was 97.5%; in assay [6] it was 86.5%. Besides, the growth in assay [7] was 86.5%; in assay [8], 87%; in assay [9], 79.3%; in assay [10], 79.9%; in assay [11], 88%; in assay [12] it was 34%. In addition, the growth in [13] is 78.2%; in assay [14], 96.7%; in [15] it was 89.2%; in assay [16] it was 80.3%; in assay [17], 83.3%; in assay [18], 64.8%. In addition, the results for the growth in assay [19] and in [20] were 25% and 80.3%, respectively.

Take `COc1cc[c]([Hg][Cl])cc1`: the growth in assay [1] is 56%; in [3], 46.2%; in assay [4], 56.8%; in [5], 85.2%; in assay [6], 17%; in [7], -42.8% (active). Moreover, the growth in assay [8] is 28.6%; in assay [9] it was 12.5%; in assay [10] it was -6.35% (active); in assay [11] it was 86.5%; in [12], -7.01% (active); in assay [13] it was 69.8%. Besides, the growth in assay [14] was 120%; in assay [15], 86.2%; in assay [16], -3.04% (active); in [17], 34.3%; in [18], 18.9%; in assay [19] it was 48.4%. In addition, the growth in assay [20] was 102%.
